Assay results reported in PubChem BioAssay (Tox21).
Where “and” joins values, the source holds several entries; their conditions need not be identical. Identical values can stand only once. Results filed as inconclusive are left out. Where a call stands in place of a potency, no number is given. A structure can be active in one record and inactive in another. Calls of active or inactive are those of the source. The call rests on the fitted dose curve; in most records, active means well fitted curve in the direction sought with a large enough effect in the repeat runs; inconclusive means weak or mixed curves; inactive means no such curve, though single readings can be large; an effect the other way counts as inactive or inconclusive.

Experiments:
[1] = Human pregnane X receptor (PXR) small molecule agonists, qHTS cell viability counter screen (AID 1346977); further: nearly all actives have a fitted effect of over 50% in size; further: potency means the concentration at half of the fitted maximal effect
How it was run: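 PXR-Luc HepG2 cells in medium with 5% charcoal-stripped FBS were pre-incubated 5hr, then exposed to compounds for 24hr at 37C. Viability was read in the same wells by CellTiter-Fluor fluorescence, reagent added after 23hr with a 1hr incubation.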

[2] = Caspase-3/7 induction in HepG2 cells by small molecules, qHTS assay (AID 1346978); further: nearly all actives have a fitted effect of over 15% in size
How it was run: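 Wild-type HepG2 cells (2,000/well) were settled 5 h at 37 C, 5% CO2, then exposed to compounds in DMSO for 17 h. Caspase-3/7 activity was read by luminescence 30 min after adding Caspase-Glo 3/7 reagent at room temperature.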

[3] = Caspase-3/7 induction in CHO-K1 cells by small molecules, qHTS cell viability counter screen (AID 1346979); further: nearly all actives have a fitted effect of over 35% in size; further: potency means the concentration at half of the fitted maximal effect
How it was run: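 Wild-type CHO-K1 cells were seeded at 1,500 per well, rested 5hr at 37 C, then exposed to compounds in DMSO. After 16hr, CellTiter-Fluor reagent was added and fluorescence read 1hr later as the viability measure.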

[4] = Caspase-3/7 induction in CHO-K1 cells by small molecules, qHTS assay (AID 1346980); further: nearly all actives have a fitted effect of over 15% in size
How it was run: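 Wild-type cells were seeded at 1,500 per well and settled 5 hr at 37 C, 5% CO2, then exposed to DMSO-dissolved compounds for 17 hr. Caspase-Glo 3/7 reagent was added, and luminescence was read after 30min at room temperature.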

[5] = Caspase-3/7 induction in HepG2 cells by small molecules, qHTS cell viability counter screen (AID 1346981); further: nearly all actives have a fitted effect of over 30% in size; further: potency means the concentration at half of the fitted maximal effect
How it was run: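 Fluorescence read-out of live-cell protease activity (CellTiter-Fluor) after 1 hr with reagent. This was measured in the same wells as the caspase-3/7 luminescence, on HepG2 cells exposed to DMSO-dissolved compounds for 16 hr at 37 C.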

[6] = target: Nuclear receptor subfamily 1 group I member 2 (Homo sapiens) (UniProt O75469); experiment: Human pregnane X receptor (PXR) small molecule agonists, qHTS assay (AID 1346982); further: nearly all actives have a fitted effect of over 35% in size; further: potency means the concentration at half of the fitted maximal effect
How it was run: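 HepG2 PXR-Luc reporter line, 5% charcoal-stripped FBS; 5 hr pre-incubation, compound (DMSO) 24 hr at 37 C/5% CO2; ONE-Glo 30 min RT; luminescence read-out.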

[7] = target: Cytochrome P450 2D6 (Homo sapiens) (UniProt P10635); experiment: Cytochrome P450 Family 2 Subfamily D Member 6 (CYP2D6) small molecule antagonists: luciferase reporter qHTS assay (AID 1671196); further: nearly all actives have a fitted effect of over 50% in size; further: potency means the concentration at half of the fitted maximal effect
How it was run: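 Luminogenic proluciferin substrate, CYP2D6 enzyme; 10 min RT preincubation with compound, NADPH regeneration system added, 1 h RT. Stop/detection reagent, 20 min RT, luminescence read (RLU). Signal proportional to CYP activity.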

[8] = target: Cytochrome P450 2C19 (Homo sapiens) (UniProt P33261); experiment: Cytochrome P450 Family 2 Subfamily C Member 19 (CYP2C19) small molecule antagonists: luciferase reporter qHTS assay (AID 1671197); further: nearly all actives have a fitted effect of over 65% in size; further: potency means the concentration at half of the fitted maximal effect
How it was run: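 CYP2C19 P450-Glo, 1536-well qHTS. Cpd + enzyme/proluciferin substrate 10 min RT; + NADPH regen, 37C 1 h; stop with luciferin detection reagent, 20 min RT, luminescence (RLU). Pos ctrl ketoconazole.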

[9] = target: Cytochrome P450 2C9 (Homo sapiens) (UniProt P11712); experiment: Cytochrome P450 Family 2 Subfamily C Member 9 (CYP2C9) small molecule antagonists: luciferase reporter qHTS assay (AID 1671198); further: nearly all actives have a fitted effect of over 50% in size; further: potency means the concentration at half of the fitted maximal effect
How it was run: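 CYP2C9 activity was measured with a P450-Glo proluciferin substrate. Enzyme–substrate mix was held with compound for 10 min at room temperature, then NADPH regeneration solution was added for 1 h at 37C. Luciferin product was read as luminescence.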

[10] = target: Cytochrome P450 1A2 (Homo sapiens) (UniProt P05177); experiment: Cytochrome P450 Family 1 Subfamily A Member 2 (CYP1A2) small molecule antagonists: luciferase reporter qHTS assay (AID 1671199); further: nearly all actives have a fitted effect of over 50% in size; further: potency means the concentration at half of the fitted maximal effect
How it was run: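 Luminescence readout (relative luminescence units) after luciferin detection reagent, 20 min RT. Preceded by 1 h room-temperature CYP1A2 reaction with NADPH regeneration solution following 10 min compound preincubation with enzyme and proluciferin substrate. Furafylline positive control.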

[11] = target: Voltage-gated inwardly rectifying potassium channel KCNH2 (Homo sapiens) (UniProt Q12809); experiment: Human Ether-a-go-go-Related Gene (hERG) channel small molecule antagonists: fluorescence cell-based qHTS assay (AID 1671200)
How it was run: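 U2OS cells expressing the channel were plated at 1000 cells/well, incubated overnight at 37 C, then loaded with FluxOR II thallium-sensitive dye for 1 h at room temperature in the dark, with a further 10 min at room temperature before stimulation.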

[12] = target: Cytochrome P450 3A4 (Homo sapiens) (UniProt P08684); experiment: Cytochrome P450 Family 3 Subfamily A Member 4 (CYP3A4) small molecule antagonists: luciferase reporter qHTS assay (AID 1671201); further: nearly all actives have a fitted effect of over 50% in size; further: potency means the concentration at half of the fitted maximal effect
How it was run: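 P450-Glo CYP3A4 system with proluciferin substrate; compounds preincubated 10 min RT with enzyme-substrate mix, then NADPH regeneration added for 1 h RT. Detection reagent 20 min, luminescence read as relative luminescence units.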

[13] = target: Nuclear receptor subfamily 1 group I member 2 (Rattus norvegicus) (UniProt Q9R1A7); experiment: Rat pregnane X receptor (rPXR) activation by small molecules, qHTS assay (AID 1346983); conditions: rPXR luciferase reporter cells, One-Glo luminescence, 24 h; stronger effect = higher value; further: nearly all actives have a fitted effect of over 20% in size
How it was run: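 Cell-based rPXR luciferase reporter assay, 2,000 cells per well, rested 5hr at 37 C before compound addition in DMSO, then 24 hr at 37 C. One-Glo reagent was added and luminescence read after 30 min at room temperature.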

[14] = target: Nuclear receptor subfamily 1 group I member 2 (Homo sapiens) (UniProt O75469); experiment: CYP3A4 induction through human pregnane X receptor (PXR) by small molecules, qHTS assay (AID 1346984); further: nearly all actives have a fitted effect of over 40% in size
How it was run: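 HepG2-derived DPX-2 line carrying PXR plus a CYP3A4-promoter luciferase reporter; cells plated 5 hr, compound-exposed 24 hr at 37C. CYP3A4 activity probed with 3uM (final) Luciferin-IPA for 3hr, then luciferase read after One-Glo.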

[15] = target: Nuclear receptor subfamily 1 group I member 2 (Homo sapiens) (UniProt O75469); experiment: Human pregnane X receptor (PXR) activation by small molecules, qHTS assay (AID 1346985); further: nearly all actives have a fitted effect of over 40% in size
How it was run: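 DPX-2 cells (HepG2 co-transfected with a PXR response element and a CYP3A4-promoter luciferase construct) were seeded at 2,000 per well, rested 5 hr at 37C, then exposed to DMSO-dissolved compounds for 24 hr. Activation was read as luciferase luminescence.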

Voltage-gated inwardly rectifying potassium channel KCNH2 (Homo sapiens), sequence (Q12809 whole entry, looked up): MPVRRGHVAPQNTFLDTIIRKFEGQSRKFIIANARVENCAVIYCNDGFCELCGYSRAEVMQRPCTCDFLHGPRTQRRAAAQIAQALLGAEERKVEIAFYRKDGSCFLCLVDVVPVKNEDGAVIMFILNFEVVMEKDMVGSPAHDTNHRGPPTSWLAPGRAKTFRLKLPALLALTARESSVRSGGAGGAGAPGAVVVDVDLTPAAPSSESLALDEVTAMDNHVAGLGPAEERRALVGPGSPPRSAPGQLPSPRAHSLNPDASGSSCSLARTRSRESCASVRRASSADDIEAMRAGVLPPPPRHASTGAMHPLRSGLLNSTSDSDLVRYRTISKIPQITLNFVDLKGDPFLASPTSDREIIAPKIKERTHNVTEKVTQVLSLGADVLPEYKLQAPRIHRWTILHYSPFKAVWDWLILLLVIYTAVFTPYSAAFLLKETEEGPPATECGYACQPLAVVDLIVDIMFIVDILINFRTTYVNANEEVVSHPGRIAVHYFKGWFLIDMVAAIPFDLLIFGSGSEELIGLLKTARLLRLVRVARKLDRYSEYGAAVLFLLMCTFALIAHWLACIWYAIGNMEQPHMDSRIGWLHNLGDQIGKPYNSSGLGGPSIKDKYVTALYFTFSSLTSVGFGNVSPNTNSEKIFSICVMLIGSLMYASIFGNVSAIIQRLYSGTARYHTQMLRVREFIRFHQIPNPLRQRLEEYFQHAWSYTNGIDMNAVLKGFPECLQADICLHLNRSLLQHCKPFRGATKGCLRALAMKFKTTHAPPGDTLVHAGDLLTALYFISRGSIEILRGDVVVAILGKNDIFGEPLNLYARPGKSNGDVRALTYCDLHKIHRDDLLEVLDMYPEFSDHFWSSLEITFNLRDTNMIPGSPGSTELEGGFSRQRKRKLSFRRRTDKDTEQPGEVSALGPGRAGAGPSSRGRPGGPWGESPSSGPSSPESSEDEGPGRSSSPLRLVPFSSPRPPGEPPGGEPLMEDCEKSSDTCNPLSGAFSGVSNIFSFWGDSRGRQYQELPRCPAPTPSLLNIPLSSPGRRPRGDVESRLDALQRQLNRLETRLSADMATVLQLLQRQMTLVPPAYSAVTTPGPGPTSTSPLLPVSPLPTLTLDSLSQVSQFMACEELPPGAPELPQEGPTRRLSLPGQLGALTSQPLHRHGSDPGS
Cytochrome P450 1A2 (Homo sapiens), sequence (P05177 whole entry, looked up): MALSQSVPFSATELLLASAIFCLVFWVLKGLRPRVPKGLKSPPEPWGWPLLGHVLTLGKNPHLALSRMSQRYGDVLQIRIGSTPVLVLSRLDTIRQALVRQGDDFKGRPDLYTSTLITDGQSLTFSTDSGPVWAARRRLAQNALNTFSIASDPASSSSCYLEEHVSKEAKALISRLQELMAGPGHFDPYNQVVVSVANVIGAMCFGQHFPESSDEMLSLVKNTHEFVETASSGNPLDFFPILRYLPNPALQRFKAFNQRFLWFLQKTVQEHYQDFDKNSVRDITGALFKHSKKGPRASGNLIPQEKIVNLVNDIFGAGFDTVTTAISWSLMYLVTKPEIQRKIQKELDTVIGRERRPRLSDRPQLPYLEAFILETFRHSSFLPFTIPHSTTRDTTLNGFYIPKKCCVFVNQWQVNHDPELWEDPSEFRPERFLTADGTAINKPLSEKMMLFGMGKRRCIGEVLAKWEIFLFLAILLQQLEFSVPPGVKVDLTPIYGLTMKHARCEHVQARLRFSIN
Nuclear receptor subfamily 1 group I member 2 (Homo sapiens), sequence (O75469 whole entry, looked up): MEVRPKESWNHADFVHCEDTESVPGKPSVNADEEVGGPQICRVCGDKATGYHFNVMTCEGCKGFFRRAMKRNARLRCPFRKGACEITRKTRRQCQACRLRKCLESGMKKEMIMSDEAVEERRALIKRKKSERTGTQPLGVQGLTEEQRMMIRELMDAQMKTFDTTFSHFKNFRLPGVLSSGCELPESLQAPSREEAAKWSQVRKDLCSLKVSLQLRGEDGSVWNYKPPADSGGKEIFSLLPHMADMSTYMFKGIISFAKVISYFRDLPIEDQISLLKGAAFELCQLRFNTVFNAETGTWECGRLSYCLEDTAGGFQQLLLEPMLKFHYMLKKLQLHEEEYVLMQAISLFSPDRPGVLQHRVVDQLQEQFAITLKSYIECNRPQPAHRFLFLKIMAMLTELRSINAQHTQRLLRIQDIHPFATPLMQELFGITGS
Cytochrome P450 2C19 (Homo sapiens), sequence (P33261 whole entry, looked up): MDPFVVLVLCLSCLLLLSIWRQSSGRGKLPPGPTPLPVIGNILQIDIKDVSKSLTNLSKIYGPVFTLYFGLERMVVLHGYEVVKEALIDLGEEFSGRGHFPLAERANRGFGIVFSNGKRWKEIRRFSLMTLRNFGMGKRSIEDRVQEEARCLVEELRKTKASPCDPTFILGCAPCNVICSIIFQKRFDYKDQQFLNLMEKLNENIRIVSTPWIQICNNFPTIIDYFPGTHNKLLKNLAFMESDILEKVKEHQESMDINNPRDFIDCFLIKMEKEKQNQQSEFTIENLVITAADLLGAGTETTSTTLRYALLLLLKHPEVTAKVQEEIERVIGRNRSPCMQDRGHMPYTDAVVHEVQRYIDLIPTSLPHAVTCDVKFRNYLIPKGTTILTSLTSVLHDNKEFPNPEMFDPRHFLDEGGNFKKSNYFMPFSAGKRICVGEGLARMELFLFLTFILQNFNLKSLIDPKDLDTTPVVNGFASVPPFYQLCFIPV
Cytochrome P450 2C9 (Homo sapiens), sequence (P11712 whole entry, looked up): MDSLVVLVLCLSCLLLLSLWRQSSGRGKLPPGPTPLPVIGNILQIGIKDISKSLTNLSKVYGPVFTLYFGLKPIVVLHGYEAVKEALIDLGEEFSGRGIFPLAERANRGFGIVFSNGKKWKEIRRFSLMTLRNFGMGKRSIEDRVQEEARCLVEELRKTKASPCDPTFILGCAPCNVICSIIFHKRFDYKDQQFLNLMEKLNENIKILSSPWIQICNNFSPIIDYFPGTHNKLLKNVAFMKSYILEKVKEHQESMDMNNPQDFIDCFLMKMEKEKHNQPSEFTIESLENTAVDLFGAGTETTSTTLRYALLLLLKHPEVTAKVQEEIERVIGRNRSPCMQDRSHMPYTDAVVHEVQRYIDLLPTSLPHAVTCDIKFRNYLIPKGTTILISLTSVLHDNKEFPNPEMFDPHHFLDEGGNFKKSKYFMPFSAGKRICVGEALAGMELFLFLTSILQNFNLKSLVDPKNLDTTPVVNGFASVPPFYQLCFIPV
Nuclear receptor subfamily 1 group I member 2 (Rattus norvegicus), sequence (Q9R1A7 whole entry, looked up): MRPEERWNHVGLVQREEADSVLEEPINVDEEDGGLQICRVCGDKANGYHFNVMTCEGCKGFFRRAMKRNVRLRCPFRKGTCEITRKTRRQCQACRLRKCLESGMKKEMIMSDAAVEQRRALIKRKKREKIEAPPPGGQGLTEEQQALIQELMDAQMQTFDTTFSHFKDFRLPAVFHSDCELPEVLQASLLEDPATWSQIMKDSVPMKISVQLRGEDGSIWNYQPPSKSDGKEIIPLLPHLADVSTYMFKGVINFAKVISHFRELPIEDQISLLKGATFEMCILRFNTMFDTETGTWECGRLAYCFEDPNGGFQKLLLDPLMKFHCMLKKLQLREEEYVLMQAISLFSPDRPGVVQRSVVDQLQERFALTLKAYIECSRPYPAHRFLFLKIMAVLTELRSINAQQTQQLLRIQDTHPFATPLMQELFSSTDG
Cytochrome P450 2D6 (Homo sapiens), sequence (P10635 whole entry, looked up): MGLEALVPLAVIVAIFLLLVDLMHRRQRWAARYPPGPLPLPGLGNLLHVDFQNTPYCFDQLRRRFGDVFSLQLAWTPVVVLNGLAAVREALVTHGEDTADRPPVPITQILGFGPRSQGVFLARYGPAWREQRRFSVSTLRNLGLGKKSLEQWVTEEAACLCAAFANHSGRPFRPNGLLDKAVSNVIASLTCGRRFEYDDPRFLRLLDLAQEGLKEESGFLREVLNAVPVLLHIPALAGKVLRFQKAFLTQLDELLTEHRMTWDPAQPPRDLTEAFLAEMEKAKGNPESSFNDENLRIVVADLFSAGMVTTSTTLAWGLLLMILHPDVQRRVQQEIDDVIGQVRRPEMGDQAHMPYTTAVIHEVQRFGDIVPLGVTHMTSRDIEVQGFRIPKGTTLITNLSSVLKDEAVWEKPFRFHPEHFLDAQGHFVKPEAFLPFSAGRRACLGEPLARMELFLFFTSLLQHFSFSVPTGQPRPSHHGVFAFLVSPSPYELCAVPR
Cytochrome P450 3A4 (Homo sapiens), sequence (P08684 whole entry, looked up): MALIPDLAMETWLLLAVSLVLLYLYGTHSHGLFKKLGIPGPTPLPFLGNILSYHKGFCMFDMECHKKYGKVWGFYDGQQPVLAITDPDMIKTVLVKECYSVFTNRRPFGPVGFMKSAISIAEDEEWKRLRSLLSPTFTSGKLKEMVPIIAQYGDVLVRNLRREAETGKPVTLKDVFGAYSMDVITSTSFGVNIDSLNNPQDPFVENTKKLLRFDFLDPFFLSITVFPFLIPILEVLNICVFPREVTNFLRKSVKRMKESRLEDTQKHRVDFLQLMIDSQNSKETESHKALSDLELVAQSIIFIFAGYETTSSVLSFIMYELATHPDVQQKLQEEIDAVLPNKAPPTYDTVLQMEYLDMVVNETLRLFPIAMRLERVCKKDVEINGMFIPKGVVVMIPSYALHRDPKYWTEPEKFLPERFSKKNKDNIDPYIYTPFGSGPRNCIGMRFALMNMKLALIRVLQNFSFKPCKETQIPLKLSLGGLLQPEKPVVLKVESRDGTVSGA

SMILES | Potency [1] | Potency [2] | Potency [3] | outcome [4] | Potency [5] | Potency [6] | Potency [7] | Potency [8] | Potency [9] | Potency [10] | Potency [11] | Potency [12] | max activation [13] | Potency [14] | outcome [15]
CC(=O)CC(C)(C)O | inactive | inactive | inactive | inactive | inactive | inactive | inactive | 40.6 µM (active) and inactive | inactive | inactive | inactive | inactive |  |  | 
Cc1ccc(S(=O)(=O)N=C=O)cc1 | 28.2 µM (active) and inactive | inactive | 6.73 µM (active) and inactive | inactive | 53.4 µM (active) and inactive | inactive | inactive | inactive | inactive | inactive | inactive | inactive |  |  | 
C[C@]12CC[C@@H]3c4ccc(O)cc4CC[C@H]3[C@@H]1C[C@@H](O)[C@@H]2O | inactive | inactive | inactive | inactive | inactive | inactive | inactive | inactive | inactive | 31.7 µM (active) and inactive | inactive | inactive | -0.315% (inactive) | inactive | inactive
C=C(C)[C@H]1CC=C(C)C(=O)C1 | inactive | inactive | inactive | inactive | inactive | inactive | 18.2 µM (active) and inactive | inactive | inactive | inactive | inactive | inactive |  |  | 
COCCCN | inactive | inactive | inactive | inactive | inactive | inactive | inactive | inactive | inactive | inactive | inactive | inactive |  |  | 
OCc1ccccc1 | inactive | inactive | inactive | inactive | inactive | inactive | inactive | 35.1 µM (active) |  | inactive | inactive | inactive | -0.795% (inactive) | inactive | inactive
Cc1ccc(C(C)C)c(O)c1 | inactive | inactive | inactive | inactive | inactive | inactive | inactive | 71 µM (active) and 34.7 µM (active) |  | 31.7 µM (active) and 15.5 µM (active) | inactive | inactive | -2.47% (inactive) | inactive | inactive
CC(C)OP(=O)(CP(=O)(OC(C)C)OC(C)C)OC(C)C | inactive | inactive | inactive | inactive | inactive | 27.3 µM (active) and inactive | inactive | 35.6 µM (active) and inactive | inactive | inactive | inactive |  |  |  | 
COC(=O)c1cccnc1 | inactive | inactive | inactive | inactive | inactive | inactive | inactive | inactive | inactive | inactive | inactive | inactive | -1.84% (inactive) | inactive | inactive
CCCCCCCCCCCCCCCC(=O)OC(C)C | inactive | inactive | inactive | inactive | inactive | inactive | inactive | inactive | inactive |  | inactive | inactive | -0.875% (inactive) | inactive | inactive
CCCCC(C=O)CC (stereo not given) | inactive | inactive | inactive | inactive | inactive | inactive | inactive | inactive | inactive | inactive | inactive | inactive |  |  | 
CCCCCCCCCCCCCCCCO | inactive | inactive | inactive | inactive | inactive | inactive | inactive | inactive | 17.8 µM (active) and inactive | inactive | inactive | inactive | -1.74% (inactive) | inactive | inactive
CN(C)c1ccc(O)c2c1C[C@H]1C[C@H]3[C@H](N(C)C)C(=O)C(C(N)=O)=C(O)[C@@]3(O)C(=O)C1=C2O | inactive | inactive | 68.6 µM (active) and 29.8 µM (active) | inactive | 54.5 µM (active) and 29.8 µM (active) | inactive | inactive | inactive | inactive |  | inactive | inactive | -2.35% (inactive) | inactive | inactive
CCOC(=O)c1ccc(N)cc1 | inactive | inactive | inactive | inactive | inactive | inactive | inactive | 39.9 µM (active) and inactive | 35.6 µM (active) | 12.6 µM (active) | inactive | inactive | -0.927% (inactive) | inactive | inactive
COc1ccc(N)c(C)c1 | inactive | inactive | inactive | inactive | inactive | inactive | 8.9 µM (active) and 31.7 µM (active) | 39.8 µM (active) and 39.9 µM (active) | 35.4 µM (active) and 63.3 µM (active) | 15.8 µM (active) and 12.6 µM (active) | inactive | 31.6 µM (active) |  |  | 
CCO[Si](CCC#N)(OCC)OCC | inactive | inactive | inactive | inactive | inactive | inactive | inactive | inactive | inactive | inactive | inactive | inactive |  |  | 
OC1C(O)C(O)C(O)C(O)C1O (stereo not given) | inactive | inactive | inactive | inactive | inactive | inactive | inactive | inactive | inactive |  | inactive | inactive | -0.165% (inactive) | inactive | inactive
